Data on 8 molecules can be found in PubChem BioAssay (Tox21).

Each structure is given as a SMILES string. Values joined by “and” are separate entries in the source; they are usually repeats but may differ in a detail not shown here. Equal entries are not always repeated. Values without a mark were called inactive. Inconclusive results are not listed. Active and inactive are the calls of the source. Unless noted, calls follow the shape of the dose curve; as a rule, active = well fitted curve in the direction sought with a large enough effect in the repeat runs; inconclusive = weak or mixed curves; inactive = no such curve, though single readings can be large; an effect the other way counts as inactive or inconclusive.

The nature of assay [1]: qHTS assay to identify small molecule antagonists of the estrogen related receptor (ERR) signaling pathway from Tox21 library - cell viability counter screen (AID 1224834). Also: nearly all actives have a fitted effect of over 30% in size. Also: potency is read from the fitted curve at half-maximal effect. The method, boiled down: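 Cytotoxicity of test substances is gauged in the same ERR cells used for the antagonist screen, after 17.5 h of compound treatment at 37 C, by CellTiter-Fluor fluorescence measured after 30 min.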

Assay [2] deals with Luciferin 4-monooxygenase (Photinus pyralis) (UniProt P08659). The experiment in a line: qHTS assay to identify small molecule inhibitors of firefly luciferase (AID 1224835). Also: nearly all actives have a fitted effect of over 25% in size. The essentials:
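Biochemical qHTS: compounds run as interplate titrations against purified firefly enzyme, with D-luciferin and ATP each at its KM concentration. Light output recorded by CCD imaging.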

A short description of assay [3]: qHTS assay to identify small molecule agonists of the constitutive androstane receptor (CAR) signaling pathway - cell viability counter screen (AID 1224836). Also: nearly all actives have a fitted effect of over 45% in size. Also: potency is read from the fitted curve at half-maximal effect. The essentials: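 Double-stable HepG2 hepatoma cells (hCAR plus CYP2B6-2.2kb) are treated for 23 h at 37 C with test compounds in 15-point concentration series. PK11195 at 0.75 uM final is co-added. Cell viability is quantified by CellTiter-Fluor.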
(In general: Quantitative high-throughput screening tests each substance at several concentrations.)

The nature of assay [4]: qHTS assay to identify small molecule antagonists of the constitutive androstane receptor (CAR) signaling pathway - cell viability counter screen (AID 1224837). Also: nearly all actives have a fitted effect of over 45% in size. Also: potency is read from the fitted curve at half-maximal effect. The essentials:
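Multiplexed cytotoxicity read-out for the CAR antagonist screen: double-stable HepG2-CYP2B6-hCAR cells co-treated with 50 nM CITCO (final) and compound over 15 concentrations, incubated 23 hr, then assessed by CellTiter-Fluor fluorescence.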

Assay [5] in a line: qHTS assay to identify small molecule antagonists of the estrogen related receptor signaling pathway with the pleiotropic PPARgamma coactivator (PGC) from Tox21 10K library - cell viability counter screen (AID 1224840; active = well fitted cell-killing curve with a large enough effect in the repeat runs, not every such curve was filed as active; also: nearly all actives have a fitted effect of over 40% in size; also: potency is read from the fitted curve at half-maximal effect). The essentials:
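Step one, plate 2,000 PGC/ERR cells per well; step two, incubate 6 h at 37 C/5% CO2; step three, pin-transfer compounds; step four, incubate 17.5 h; step five, add CellTiter-Fluor and read fluorescence after 30 min.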

In assay [6] the target is Thyrotropin receptor (Homo sapiens) (UniProt P16473). The experiment in a line: qHTS assay to identify small molecule agonists of the thyroid stimulating hormone receptor (TSHR) signaling pathway (AID 1224843; calls by dose curve; also: nearly all actives have a fitted effect of over 45% in size; also: potency is read from the fitted curve at half-maximal effect). The method, boiled down:
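Steps: seed 800 TSHR-HEK293 cells per well; add test compound and hold 30 min at ambient temperature; dispense cAMP-d2 then anti-cAMP cryptate; incubate 1 h at ambient; measure fluorescence intensity.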

Assay [7] is described as follows: qHTS assay to identify small molecule agonists of the hypoxia (HIF-1) signaling pathway - cell viability counter screen (AID 1224844; calls by dose curve; also: nearly all actives have a fitted effect of over 50% in size; also: potency is read from the fitted curve at half-maximal effect). The essentials: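 Tox21 10K compounds were added to HRE-bla ME-180 cells (0.5% dialyzed FBS) and incubated 17 hrs at 37C; ATP-based CellTiter-Glo luminescence then reported cell viability in the same wells.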
Assay [8] is described as follows: qHTS assay to identify small molecule agonists of H2AX (AID 1224845; active = well fitted activation curve with a large enough effect in the signal ratio in the repeat runs, not every such curve was filed as active; the % refers to the signal ratio; also: potency is read from the fitted curve at half-maximal effect). The method, boiled down:
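Wild-type CHO-K1 cells, plated overnight, exposed 3hr at 37C to 15 concentrations (0.76% DMSO final). Lysed, then HTRF anti-pH2AX (S139) cryptate and anti-H2AX-d2 antibodies, 24 hr room temperature; 665/620 nm emission read.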

A short description of assay [9]: qHTS assay to identify small molecule agonists of the hypoxia (HIF-1) signaling pathway (AID 1224846; active = well fitted activation curve with a large enough effect in the signal ratio in the repeat runs, not every such curve was filed as active; the % refers to the signal ratio). The method, boiled down:
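Steps: seed ME-180 HRE-bla cells (2,000/well, 0.5% dialyzed FBS); incubate 5 hrs at 37C; pin-transfer compounds or DMSO; incubate 17 hrs; add LiveBLAzer B/G substrate CCF4-AM; measure reporter activation by FRET.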

Assay [10] in a line: qHTS assay to identify small molecule agonists of H2AX - cell viability counter screen (AID 1224847; calls by dose curve; also: nearly all actives have a fitted effect of over 30% in size; also: potency is read from the fitted curve at half-maximal effect). The essentials: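 For this counter screen, overnight-attached CHO-K1 cells received test compounds (15 concentrations, 0.76% DMSO final); 3 hr later at 37C, CellTiter-Glo reagent was added and luminescence recorded after 30 min at room temperature.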
A short description of assay [11]: qHTS RealTime-Glo MT Cell Viability Assay in HepG2 cells - 24 hour (AID 1224867). Also: nearly all actives have a fitted effect of over 50% in size. Also: potency is read from the fitted curve at half-maximal effect. The essentials:
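Viability was tracked continuously by NanoLuc luminescence from prosubstrate reduced by living HepG2 cells, at successive time points over 40 h of compound exposure. Cells with reagent were preincubated 5 h at 37 °C before compound addition.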

Assay [12] is described as follows: qHTS RealTime-Glo MT Cell Viability Assay in HEK293 cells - 32 hour (AID 1224868). Also: nearly all actives have a fitted effect of over 50% in size. Also: potency is read from the fitted curve at half-maximal effect. The method, boiled down: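 Viability tracked continuously by luminescence as live cells reduce a prosubstrate for NanoLuc; HEK293 cells preincubated 5 h, compound-treated at 37 C, and read at 0, 8, 16, 24, 32 and 40 h.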
A short description of assay [13]: A CellTox Green Cytotoxicity Assay to monitor cytotoxicity in HEK293 cells - 0 hour (AID 1224869). Also: nearly all actives have a fitted effect of over 50% in size. The essentials: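 Cytotoxicity was tracked continuously in HEK293 cells by a DNA-binding dye excluded from viable cells. Compounds were transferred in DMSO 5 h after seeding; fluorescence was recorded at intervals up to 40 h.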
Assay [14] in a line: qHTS RealTime-Glo MT Cell Viability Assay in HepG2 cells - 40 hour (AID 1224870). Also: nearly all actives have a fitted effect of over 50% in size. Also: potency is read from the fitted curve at half-maximal effect. The essentials: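 HepG2 cells (600/well) mixed with RealTime-Glo MT reagent, settled 5 h at 37 C/5% CO2 before compound addition. Nonlytic NanoLuc luminescence from viable-cell prosubstrate reduction read repeatedly during 40 h treatment at 37 C.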
Assay [15] addresses Nuclear receptor subfamily 1 group I member 3 (Homo sapiens) (UniProt Q14994). The experiment in a line: qHTS assay to identify small molecule antagonists of the constitutive androstane receptor (CAR) signaling pathway (AID 1224838). Also: nearly all actives have a fitted effect of over 40% in size. Also: potency is read from the fitted curve at half-maximal effect. The method, boiled down:
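Compounds were titrated across 15 concentrations onto HepG2 cells double-stably expressing hCAR and a CYP2B6-2.2kb reporter, together with 50 nM CITCO (final). After 24 h at 37 C, luciferase activity was measured by luminescence.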

Assay [16] has the same target. The experiment in a line: qHTS assay to identify small molecule agonists of the constitutive androstane receptor (CAR) signaling pathway (AID 1224839).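 Also: HepG2 cells stably carrying human CAR and a CYP2B6 luciferase reporter; nearly all actives have a fitted effect of over 15% in size.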 The method, boiled down:
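Readout: firefly luciferase luminescence via ONE-Glo. System: HepG2 double-stable for hCAR and CYP2B6-2.2kb. Conditions: 15-point compound titration, PK11195 at 0.75 uM final, 24 h incubation.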

A short description of assay [17]: qHTS assay to identify small molecule antagonists of the estrogen related receptor signaling pathway with the pleiotropic PPARgamma coactivator (PGC) from Tox21 10K library (AID 1224841; call rule not given here; also: potency is read from the fitted curve at half-maximal effect). The essentials: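 Antagonism in this quantitative HTS is taken from loss of luciferase signal in PGC/ERR cells. Cells (2,000/well) are treated with compounds in DMSO after a 6 h settling period and read by One-Glo luminescence after 18 h.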

Assay [18] is described as follows: qHTS assay to identify small molecule agonists of the estrogen related receptor signaling pathway with the pleiotropic PPARgamma coactivator (PGC) from Tox21 10K library (AID 1224842). Also: nearly all actives have a fitted effect of over 15% in size. The method, boiled down:
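PGC/ERR reporter cell line, 2,000 cells per well, incubated 6 h at 37 C before 23 nL compound in DMSO was added. After 18 h at 37 C, One-Glo luminescence read following 30 min at room temperature.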

Assay [19] is described as follows: qHTS assay to identify small molecule antagonists of the estrogen related receptor (ERR) signaling pathway from Tox21 library (AID 1224848). Also: nearly all actives have a fitted effect of over 50% in size. Also: potency is read from the fitted curve at half-maximal effect. The method, boiled down:
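Luminescent reporter read-out (ONE-Glo) from NTP's ERR cell line after 18 h treatment at 37 C with DMSO-dissolved Tox21 compounds; cells pre-plated 6 h beforehand at 2,000 per well.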

The nature of assay [20]: qHTS assay to identify small molecule agonists of the estrogen related receptor (ERR) signaling pathway from Tox21 library (AID 1224849; calls by dose curve; also: nearly all actives have a fitted effect of over 15% in size). To be noted: ERR reporter cell line, ONE-Glo luciferase, 18 h; at 92.4 µM (top of the series) unless noted. The method, boiled down:
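Agonist signal is luciferase luminescence from an ERR reporter cell line treated 18 h at 37 C with DMSO-dissolved compounds, read 30 min after ONE-Glo addition at room temperature.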
% is scaled to controls: 0 for no effect and ±100 for the full control effect.

Sequence of Thyrotropin receptor (Homo sapiens) (P16473 whole entry, looked up): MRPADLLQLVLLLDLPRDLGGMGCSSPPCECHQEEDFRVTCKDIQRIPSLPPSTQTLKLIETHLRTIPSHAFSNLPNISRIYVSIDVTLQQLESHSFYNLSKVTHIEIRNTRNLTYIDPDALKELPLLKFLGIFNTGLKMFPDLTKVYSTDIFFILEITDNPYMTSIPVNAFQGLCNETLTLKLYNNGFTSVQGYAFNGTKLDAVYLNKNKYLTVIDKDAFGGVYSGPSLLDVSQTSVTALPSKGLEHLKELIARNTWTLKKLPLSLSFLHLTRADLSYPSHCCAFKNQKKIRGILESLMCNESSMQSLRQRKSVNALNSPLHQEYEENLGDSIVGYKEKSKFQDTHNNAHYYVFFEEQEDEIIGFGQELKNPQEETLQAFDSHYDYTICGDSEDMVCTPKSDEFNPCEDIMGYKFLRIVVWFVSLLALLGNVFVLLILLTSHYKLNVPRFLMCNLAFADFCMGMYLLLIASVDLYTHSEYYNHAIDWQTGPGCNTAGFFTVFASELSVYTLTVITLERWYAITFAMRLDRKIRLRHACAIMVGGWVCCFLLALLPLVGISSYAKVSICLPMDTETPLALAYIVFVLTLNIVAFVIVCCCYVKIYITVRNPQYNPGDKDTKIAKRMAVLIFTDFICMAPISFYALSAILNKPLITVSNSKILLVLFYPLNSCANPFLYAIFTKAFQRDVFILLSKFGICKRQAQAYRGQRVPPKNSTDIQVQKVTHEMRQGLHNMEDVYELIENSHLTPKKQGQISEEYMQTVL
Sequence of Luciferin 4-monooxygenase (Photinus pyralis) (P08659 whole entry, looked up): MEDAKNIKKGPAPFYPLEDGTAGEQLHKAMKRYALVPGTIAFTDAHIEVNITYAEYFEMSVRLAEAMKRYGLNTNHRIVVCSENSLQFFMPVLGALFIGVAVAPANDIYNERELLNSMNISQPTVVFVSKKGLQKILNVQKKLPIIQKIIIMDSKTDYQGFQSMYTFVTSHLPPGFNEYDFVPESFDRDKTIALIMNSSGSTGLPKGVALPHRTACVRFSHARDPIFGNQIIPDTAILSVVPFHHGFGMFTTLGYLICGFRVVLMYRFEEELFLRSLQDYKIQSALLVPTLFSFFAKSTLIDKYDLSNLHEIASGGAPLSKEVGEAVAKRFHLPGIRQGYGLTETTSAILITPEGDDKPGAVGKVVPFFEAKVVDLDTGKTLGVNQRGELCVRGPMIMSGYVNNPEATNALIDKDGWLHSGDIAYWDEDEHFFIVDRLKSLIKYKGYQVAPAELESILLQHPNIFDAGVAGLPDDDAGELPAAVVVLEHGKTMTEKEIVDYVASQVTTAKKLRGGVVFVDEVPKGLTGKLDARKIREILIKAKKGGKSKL
Sequence of Nuclear receptor subfamily 1 group I member 3 (Homo sapiens) (Q14994 whole entry, looked up): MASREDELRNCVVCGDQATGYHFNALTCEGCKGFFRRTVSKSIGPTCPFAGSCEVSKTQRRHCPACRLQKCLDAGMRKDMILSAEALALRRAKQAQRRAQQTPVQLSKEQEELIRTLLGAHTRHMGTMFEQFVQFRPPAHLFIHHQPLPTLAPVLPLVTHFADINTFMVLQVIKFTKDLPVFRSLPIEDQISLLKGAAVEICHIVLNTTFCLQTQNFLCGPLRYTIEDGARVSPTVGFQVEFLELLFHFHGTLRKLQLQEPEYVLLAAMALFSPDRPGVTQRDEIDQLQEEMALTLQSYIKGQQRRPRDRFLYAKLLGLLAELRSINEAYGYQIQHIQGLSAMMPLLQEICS

In the case of `C[C@@H](Oc1ccc(Cl)cc1Cl)C(=O)O`, the Potency result in assay [1], in assay [2], in assay [3], in assay [4], in [5] and in [6] was “inactive” each time. Also, the Potency result in assay [7], in assay [8], in [10], in [11], in assay [12] and in [13] was “inactive” in each case. Also, the Potency entry in assay [14] was “inactive”. In addition, the result in assay [9] was inactive.
On to `FC(Cl)(Cl)Cl`, for which the Potency result in assay [1], in [2], in [3], in assay [4], in assay [5] and in [6] was “inactive” throughout. For the same molecule, the Potency entry in assay [7], in assay [8], in [10], in [11], in assay [12] and in [13] was “inactive” in each case. In addition, the Potency result in assay [14] is “inactive”. For the same molecule, the outcome in [9] was inactive.
Take `O=C(CCCN1CCC2(CC1)C(=O)NCN2c1ccccc1)c1ccc(F)cc1`: the Potency entry in assay [1], in assay [2], in assay [16], in assay [5], in assay [17] and in assay [18] was “inactive” each time. Besides, the Potency result in [6], in assay [8], in [19], in [11], in assay [13] and in [14] was “inactive” in each case. In addition, the figures for the Potency in [3], in [15] and in [12] were 5.96 µM (active), 7.5 µM (active) and 9.52 µM (active), respectively.
As for `CC(C)[C@H](C(=O)OC(C#N)c1cccc(Oc2ccccc2)c1)c1ccc(OC(F)F)cc1` (some centres not stated), the Potency result in assay [1], in assay [2], in assay [3], in assay [15], in assay [16] and in assay [5] was “inactive” in each case. Besides, the Potency result in [6], in assay [7], in assay [8], in assay [11], in assay [12] and in assay [13] was “inactive” each time. Moreover, the Potency result in assay [14] is “inactive”. Besides, the Potency in assay [19] was 15.4 µM (active).
Consider `N#CSCSC#N`, for which the Potency in assay [1] was 62.5 µM (active) and 60.5 µM (active); in [3], 44.2 µM (active) and 48.1 µM (active); in assay [15] it was 19.8 µM (active) and 24.1 µM (active); in [5], 55.7 µM (active) and 53.9 µM (active); in assay [7], 17.8 µM (active) and 8.62 µM (active); in [8], 15.8 µM (active). The Potency in assay [10] is 51.6 µM (active) and 50 µM (active); in [19] it was 27.9 µM (active) and 60.5 µM (active); in [11], 50.1 µM (active) and 19.3 µM (active); in assay [12], 12.6 µM (active) and 21.7 µM (active); in assay [14], 50.1 µM (active) and 21.7 µM (active). For the same molecule, the Potency entry in [2], in [16], in [17], in assay [18] and in [13] was “inactive” throughout. In assay [20], the activity change, positive = activation is -81.6% and -76.5%.
For the molecule `COc1cccc(C(=O)CCN[C@@H](C)[C@H](O)c2ccccc2)c1`, the Potency result in assay [1], in [2], in assay [3], in [16], in [5] and in [17] was “inactive” in each case. Further, the Potency entry in [6], in assay [19] and in [13] was “inactive” in each case. Further, in assay [14], the Potency is 23.9 µM (active).
Regarding `Oc1ccc(C2(c3ccc(O)cc3)c3ccccc3-c3ccccc32)cc1`, the Potency is 68.6 µM (active) in [1]; 61.1 µM (active) in [4]; 61.1 µM (active) in assay [5]; 54.5 µM (active) in assay [6]; 89.8 µM (active) in [10]; 54.9 µM (active) in assay [11]. In addition, the Potency result in [2] and in assay [13] was “inactive” each time.
For the molecule `CCc1nn(C)c(C(=O)NCc2ccc(C(C)(C)C)cc2)c1Cl`, the Potency in assay [1] was 30.6 µM (active); in assay [17] it was 0.0611 µM (active); in assay [10] it was 56.6 µM (active); in [19], 0.0486 µM (active); in assay [12] it was 0.0347 µM (active). Also, the Potency result in assay [2], in [4], in [15], in assay [16], in assay [18] and in assay [8] was “inactive” each time. Moreover, the Potency result in [11], in assay [13] and in assay [14] was “inactive” in each case. Moreover, the activity change, positive = activation in assay [20] was -58.3%.
